The nature of assay [1]: Cellular Toxicity (caspase-3) NIH 3T3 (AID 666).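 Note: caspase signal read after 16 h compound exposure; 0% = DMSO basal and 100% = 100 µM tamoxifen stimulation.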 An outline of the steps:
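Concentration-response qHTS in NIH 3T3 mouse fibroblasts scores caspase-3/7 activation as rising luminescence after 16 hr compound exposure. Signals are scaled between DMSO-only and 100 uM tamoxifen.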

A short description of assay [2]: Cell Viability - LYMP2-001 (AID 921).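 Note: series mostly up to about 92 µM; 0% = DMSO only and full inhibition = tetraoctylammonium bromide control wells; nearly all actives have a fitted effect of over 70% in size.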 An outline of the steps:
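Cellular ATP loss read by luciferase luminescence after 24 h compound exposure at 37 C in complete medium. LYMP2-001 lymphoblastoid cells, 2500/well; qHTS concentration-response data fitted with Hill equation for AC50.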

A short description of assay [3]: MultiTox-Fluor Cytotoxicity Assay - LYMP1-002 - Dead Cells (AID 960).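 Note: cells exposed to compound for 16 h at 37 °C; 0% = DMSO and 100% = tetraoctylammonium bromide; nearly all actives have a fitted effect of over 60% in size.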 The method, boiled down: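 Acute cytotoxicity in a human lymphoblastoid line is scored as rising dead-cell protease signal after 16 hr exposure at 37 C, measured fluorometrically (485/520).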
Assay [4] is described as follows: Cell Viability - LYMP1-003 - Assay at 40 hr (AID 964). Note: series mostly up to about 92 µM; % is set by controls: 0 for no effect and ±100 for the full control effect; nearly all actives have a fitted effect of over 60% in size. The method, boiled down:
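This qHTS cytotoxicity screen treats human lymphoblastoid cells (LYMP1-003) with compounds for 40 hr and quantifies cellular ATP via luciferase luminescence.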

The nature of assay [5]: Cell Viability - LYMP2-003 (AID 965).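 Note: cells exposed to compounds for 24 h before reading; 0% = DMSO only and full effect = 92 µM tetraoctylammonium bromide; nearly all actives have a fitted effect of over 50% in size.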 The method, boiled down: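 CellTiter-Glo luminescence quantified ATP loss after 24 h compound treatment of LYMP2-003 lymphoblastoid cells at 37 C. Titration series were fitted with the standard Hill equation to give AC50.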
Assay [6] is described as follows: Cell Viability - LYMP2-011 (AID 969).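 Note: cells exposed to compound for 24 hours; 0% = DMSO only and full inhibition = 92 µM tetraoctylammonium bromide; nearly all actives have a fitted effect of over 60% in size.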 The method, boiled down: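 Acute toxicity is scored as a concentration-dependent drop in intracellular ATP of a human lymphoblastoid line after 24 hr treatment. Values are AC50s modeled with the Hill equation.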
Assay [7] in a line: Cell Viability - LYMP2-017 (AID 972).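 Note: series mostly up to about 92 µM; cells exposed to compound for 24 hours at 37 °C; % is set by controls: 0 for no effect and ±100 for the full control effect; nearly all actives have a fitted effect of over 55% in size.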 The method, boiled down: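 Steps: plate 2500 lymphoblastoid cells per well; incubate 5 hr at 37 C; add compound across a concentration series and incubate 24 hr at 37 C; add CellTiter-Glo and read luminescence after 30 min at room temperature; fit Hill curves for AC50.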
A short description of assay [8]: Cell Viability - LYMP2-019 (AID 973).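 Note: 0% = DMSO alone and full effect = 92 µM tetraoctylammonium bromide; nearly all actives have a fitted effect of over 55% in size.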 An outline of the steps: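 Cells plated at 2500/well and allowed 5 hr at 37 C before compound addition. After 24 hr incubation, CellTiter-Glo reagent was added, plates sat 30 min at room temperature, and luminescence was recorded.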
Assay [9] is described as follows: Cell Viability - LYMP2-021 (AID 974).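 Note: compound exposure lasts 24 hours at 37 °C; % is set by controls: 0 for no effect and ±100 for the full control effect; nearly all actives have a fitted effect of over 55% in size.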 An outline of the steps: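 Concentration-response cytotoxicity in a human lymphoblastoid line: 24 hr treatment at 37 C in complete culture medium, tetraoctylammonium bromide as positive control, luminescent ATP quantitation as viability measure.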
The nature of assay [10]: Cell Viability - LYMP2-023 (AID 975).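 Note: cellular ATP measured by luciferase luminescence as viability proxy; series mostly up to about 92 µM; cells exposed to compound for 24 hours at 37 °C; plate controls were DMSO only for no effect and 92 µM tetraoctylammonium bromide control for full effect; nearly all actives have a fitted effect of over 55% in size.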 An outline of the steps: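 Concentration-dependent drop in intracellular ATP measures acute cytotoxicity in a human lymphoblastoid line treated for 24 hours in complete culture medium. AC50 values are taken from Hill-equation fits of qHTS data.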
The nature of assay [11]: Cell Viability - LYMP2-014 (AID 983).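 Note: series mostly up to about 92 µM; plate controls were DMSO only for no effect and 92 µM tetraoctylammonium bromide for full effect; nearly all actives have a fitted effect of over 50% in size.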 An outline of the steps:
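Decrease in intracellular ATP after 24 hr treatment at 37 C, measured by luciferase luminescence, indicated cytotoxicity. Concentration-response data were fitted with the standard Hill equation to give AC50.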

Assay [12] is described as follows: Cell Viability - LYMP2-022 (AID 987). The method, boiled down: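 Acute toxicity in a human lymphoblastoid line is scored as decreased intracellular ATP after 24 hr compound treatment at 37 C. ATP is measured by CellTiter-Glo luminescence; curves are fitted with the Hill equation to give AC50.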
A short description of assay [13]: Cell Viability - LYMP2-024 (AID 988).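 Note: plate controls were DMSO only for no effect and 92 µM tetraoctylammonium bromide for full effect; nearly all actives have a fitted effect of over 60% in size.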 An outline of the steps: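 Acute toxicity is measured as concentration-dependent loss of intracellular ATP in a human lymphoblastoid line treated 24 hours at 37 C. Luciferase luminescence quantifies ATP; AC50 values come from standard Hill-equation modelling.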
In assay [14] the target is Peroxisome proliferator-activated receptor delta (Homo sapiens) (UniProt Q03181). As to the kind of experiment: qHTS assay for small molecule agonists of peroxisome proliferator-activated receptor delta signaling (AID 588534; calls by dose curve;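 note: 0% = DMSO basal wells and 100% = positive control agonist at 10 µM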). An outline of the steps: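 Reporter cells were plated and held 5 hrs at 37 C before compounds were added. After 18 hrs at 37 C, CCF4 dye was loaded for 2 hrs at RT and fluorescence measured.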
(qHTS replaces the single test concentration by a dilution series.)

Assay [15] is described as follows: qHTS assay for small molecule antagonists of retinoid X receptor alpha signaling (AID 588546; active = well fitted inhibition curve with a large enough effect in the signal ratio, with a control signal flat, not every such curve was filed as active; the % refers to the signal ratio;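 note: cells stimulated with 9-cis-retinoic acid as agonist; % is set by controls: 0 for no effect and ±100 for the full control effect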). The following applies: HEK293T RXRa-UAS-bla, beta-lactamase ratio, antagonist mode; measured here: W530 green channel, cytotoxicity proxy. The method, boiled down: (§1)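 Beta-lactamase reporter inhibition, read as CCF4 fluorescence ratio (ex 405, em 460/530 nm) after 2 h at RT. HEK293T UAS-bla cells, 2500/well, were stimulated with 9-cis-RA at 500 or 100 nM final alongside test compound for 18 h at 37 C.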

Assay [16] deals with Retinoic acid receptor RXR-alpha (Homo sapiens) (UniProt P19793). Described as above. Conditions: HEK293T RXRa-UAS-bla, beta-lactamase ratio, antagonist mode. The method, boiled down: as §1
Assay [17] concerns the target Voltage-gated inwardly rectifying potassium channel KCNH2 (Homo sapiens) (UniProt Q12809). Nature of the assay: qHTS Assay for Small Molecule Inhibitors of the Human hERG Channel Activity (AID 588834).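 Note: lower thallium flux fluorescence means stronger hERG block; nearly all actives have a fitted effect of over 50% in size.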 Note: potency is the fitted concentration of half-maximal effect. An outline of the steps: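 Kinetic FDSS fluorescence; U2OS + hERG BacMam (~100 virus particles/cell); FluxOR Tl+ flux; ~10 min cpd; AC50 (Hill).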
Assay [18] can be described thus: qHTS assay for small molecule disruptors of the mitochondrial membrane potential - 5 hr assay (AID 651755; calls by dose curve; note: % is set by controls: 0 for no effect and ±100 for the full control effect; nearly all actives have a fitted effect of over 40% in size). An outline of the steps:
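HepG2 cells, attached overnight at 37C, were exposed to compound or DMSO for 5 hr at 37C, 5% CO2. Mito-MPS dye was then added for 30 min, and fluorescence read at 490/535 nm (monomers) and 540/590 nm (aggregates).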

Assay [19] addresses Tumor necrosis factor (Homo sapiens) (UniProt P01375). Nature of the assay: qHTS assay to identify small molecules that stimulate Tumor Necrosis Factor-alpha (TNF-alpha) secretion (AID 651757; active = well fitted curve in the direction sought with a large enough effect in the signal ratio; the % refers to the signal ratio; note: 0% is about no effect). The method, boiled down: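 Secreted TNF-alpha from compound-treated THP-1 cells (17 hrs, 37 C) was quantified with a homogeneous time-resolved fluorescence antibody assay.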
Assay [20] in a line: Cell Viability - LYMP2-002 (AID 977).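 Note: series mostly up to about 92 µM; plate controls were DMSO only for no effect and 92 µM tetraoctylammonium bromide for full effect.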 An outline of the steps:
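Luminescent ATP readout (CellTiter-Glo, 30 min room temperature) after 24 h compound exposure at 37 C of a human lymphoblastoid line, 2500 cells/well. AC50 values derived by standard Hill fitting of qHTS concentration-response data.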

Each structure is given as a SMILES string. Values joined by “and” are separate entries in the source; they are usually repeats but may differ in a detail not shown here. Equal values may be shown once. Inconclusive results are not listed. Active and inactive are the calls of the source. Unless noted, calls come from the whole dose curve; as a rule, active = well fitted curve in the direction sought with a large enough effect; inconclusive = small, poorly fitted or top-dose-only effect, or another doubt; inactive = no such curve, though single readings can be large; an effect the other way counts as inactive or inconclusive.

Sequence of Retinoic acid receptor RXR-alpha (Homo sapiens) (P19793 whole entry, looked up): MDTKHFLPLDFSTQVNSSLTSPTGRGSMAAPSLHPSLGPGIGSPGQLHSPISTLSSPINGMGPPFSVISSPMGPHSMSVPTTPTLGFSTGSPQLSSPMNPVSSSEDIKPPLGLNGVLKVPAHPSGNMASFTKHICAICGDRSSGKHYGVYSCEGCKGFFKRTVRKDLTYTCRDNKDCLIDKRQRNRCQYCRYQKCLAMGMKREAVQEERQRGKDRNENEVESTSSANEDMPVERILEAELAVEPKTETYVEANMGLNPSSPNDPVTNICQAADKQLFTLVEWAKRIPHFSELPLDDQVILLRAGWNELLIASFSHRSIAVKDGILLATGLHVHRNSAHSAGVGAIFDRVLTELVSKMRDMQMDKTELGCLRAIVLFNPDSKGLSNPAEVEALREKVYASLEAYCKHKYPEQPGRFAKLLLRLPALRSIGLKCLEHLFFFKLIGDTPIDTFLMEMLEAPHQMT
Sequence of Tumor necrosis factor (Homo sapiens) (P01375 whole entry, looked up): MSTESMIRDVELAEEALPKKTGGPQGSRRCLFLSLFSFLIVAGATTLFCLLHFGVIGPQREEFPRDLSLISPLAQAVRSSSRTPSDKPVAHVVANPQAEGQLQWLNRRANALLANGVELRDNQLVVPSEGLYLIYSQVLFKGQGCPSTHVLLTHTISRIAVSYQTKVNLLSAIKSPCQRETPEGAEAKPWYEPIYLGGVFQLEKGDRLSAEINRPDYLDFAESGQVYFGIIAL
Sequence of Voltage-gated inwardly rectifying potassium channel KCNH2 (Homo sapiens) (Q12809 whole entry, looked up): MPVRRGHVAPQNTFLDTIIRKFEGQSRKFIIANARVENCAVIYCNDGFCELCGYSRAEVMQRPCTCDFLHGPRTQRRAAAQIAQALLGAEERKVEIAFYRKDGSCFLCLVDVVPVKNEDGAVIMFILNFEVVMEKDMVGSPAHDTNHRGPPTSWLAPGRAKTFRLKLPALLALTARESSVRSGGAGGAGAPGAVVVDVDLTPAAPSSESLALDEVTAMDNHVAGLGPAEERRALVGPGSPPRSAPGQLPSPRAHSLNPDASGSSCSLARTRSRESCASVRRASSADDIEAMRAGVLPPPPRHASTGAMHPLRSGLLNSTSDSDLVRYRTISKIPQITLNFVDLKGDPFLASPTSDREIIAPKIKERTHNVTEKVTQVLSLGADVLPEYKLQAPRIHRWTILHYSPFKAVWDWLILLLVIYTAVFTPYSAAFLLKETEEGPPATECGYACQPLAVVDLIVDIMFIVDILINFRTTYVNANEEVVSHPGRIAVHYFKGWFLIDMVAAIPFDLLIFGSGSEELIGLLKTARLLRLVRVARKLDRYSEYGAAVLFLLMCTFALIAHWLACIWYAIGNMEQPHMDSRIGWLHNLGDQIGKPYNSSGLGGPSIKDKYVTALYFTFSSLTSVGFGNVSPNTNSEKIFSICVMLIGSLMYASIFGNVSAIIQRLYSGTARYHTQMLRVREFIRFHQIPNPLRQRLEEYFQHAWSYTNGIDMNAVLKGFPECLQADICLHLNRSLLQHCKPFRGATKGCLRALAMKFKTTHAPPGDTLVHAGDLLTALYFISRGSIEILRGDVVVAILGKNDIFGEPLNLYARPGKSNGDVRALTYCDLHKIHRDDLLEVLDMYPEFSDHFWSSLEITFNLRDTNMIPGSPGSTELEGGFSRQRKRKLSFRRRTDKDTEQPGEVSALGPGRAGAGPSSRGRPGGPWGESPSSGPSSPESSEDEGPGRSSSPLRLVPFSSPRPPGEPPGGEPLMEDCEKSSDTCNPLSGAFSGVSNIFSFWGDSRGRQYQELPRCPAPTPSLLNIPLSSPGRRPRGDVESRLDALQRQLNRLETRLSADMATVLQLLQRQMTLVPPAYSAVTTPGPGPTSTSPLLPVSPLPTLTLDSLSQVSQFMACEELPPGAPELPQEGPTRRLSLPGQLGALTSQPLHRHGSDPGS
Sequence of Peroxisome proliferator-activated receptor delta (Homo sapiens) (Q03181 whole entry, looked up): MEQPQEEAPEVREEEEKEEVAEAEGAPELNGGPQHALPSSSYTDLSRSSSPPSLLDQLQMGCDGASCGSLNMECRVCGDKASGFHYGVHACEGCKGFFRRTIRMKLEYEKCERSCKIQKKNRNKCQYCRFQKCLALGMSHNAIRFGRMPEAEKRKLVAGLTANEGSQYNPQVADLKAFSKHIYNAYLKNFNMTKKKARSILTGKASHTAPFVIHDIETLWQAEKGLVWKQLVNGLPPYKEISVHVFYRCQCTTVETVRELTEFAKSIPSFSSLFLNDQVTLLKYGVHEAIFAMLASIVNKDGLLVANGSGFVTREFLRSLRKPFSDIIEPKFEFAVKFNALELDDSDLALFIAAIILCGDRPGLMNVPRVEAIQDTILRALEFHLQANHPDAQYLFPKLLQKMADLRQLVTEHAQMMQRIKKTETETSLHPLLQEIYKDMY

For the molecule `OCC(Br)CBr` (stereo unspecified), the molecule was classed as inactive in [1], in [14] and in assay [19]. For the same molecule, the Potency entry in [2], in assay [3], in [4], in assay [5], in [6] and in assay [7] was “inactive” each time. Also, the Potency result in assay [8], in assay [9], in assay [10], in assay [11], in assay [12] and in assay [13] was “inactive” each time. Moreover, the Potency result in [17] and in [18] was “inactive” each time. Also, the max response in assay [15] is -6.01%; in assay [16] it was 1.29% (inactive).
Consider `Brc1ccc(Oc2cc(Br)c(Br)cc2Br)c(Br)c1`, for which the call in assay [1], in [14] and in assay [19] was inactive. The Potency result in assay [2], in [3], in assay [4], in assay [5], in assay [6] and in [7] was “inactive” each time. Further, the Potency entry in assay [8], in [9], in [10], in assay [20], in [11] and in [12] was “inactive” throughout. Besides, the Potency result in assay [13] and in assay [17] was “inactive” each time. The max response was 10.6% and 6.53% in assay [15]; -5.38% (inactive) and -23.6% (inactive) in assay [16].
As to `CCOP(=S)(OCC)Oc1ccc([N+](=O)[O-])cc1`, the molecule was called inactive in assay [1], in [14] and in [19]. The Potency entry in assay [2], in assay [3], in assay [4], in [5], in assay [6] and in [7] was “inactive” throughout. The Potency result in assay [8], in assay [9], in [10], in assay [20], in [11] and in assay [12] was “inactive” in each case. In addition, the Potency entry in assay [13] and in [18] was “inactive” each time. For the same molecule, the max response in [15] was 14.9% and 8.35%; in assay [16] it was 10.9% (inactive) and -20.1% (inactive). In assay [17], the Potency was 35.5 µM (active).
As to `Clc1ccc2ccccc2c1`, the call in [1], in assay [14] and in [19] was inactive. Moreover, the Potency result in assay [2], in assay [3], in assay [4], in assay [5], in [6] and in assay [7] was “inactive” each time. For the same molecule, the Potency entry in [8], in assay [9], in assay [10], in assay [20], in assay [11] and in assay [12] was “inactive” in each case. For the same molecule, the Potency result in assay [13], in assay [17] and in assay [18] was “inactive” in each case.
As for `Cc1ccc([N+](=O)[O-])cc1C`, the call in [1], in [14] and in assay [19] was inactive. Further, the Potency entry in assay [2], in [3], in [4], in assay [5], in [6] and in assay [7] was “inactive” each time. Also, the Potency entry in assay [8], in assay [9], in assay [10], in [20], in assay [11] and in [12] was “inactive” throughout. The Potency entry in assay [13], in assay [17] and in [18] was “inactive” in each case. Also, the max response in assay [15] was -4.65% and -9.04%; in [16], 17.5% (inactive) and -26.4% (inactive).
As for `CCCSC(=O)Cl`, the outcome in [1], in [14] and in assay [19] was inactive. For the same molecule, the Potency entry in assay [2], in assay [3], in assay [4], in [5], in assay [6] and in [7] was “inactive” each time. In addition, the Potency result in [8], in assay [9], in assay [10], in assay [20], in assay [11] and in [12] was “inactive” in each case. Besides, the Potency result in assay [13], in assay [17] and in assay [18] was “inactive” in each case. Moreover, the max response in [15] was -2.55%; in [16], 25.6% (inactive).

The values are drawn from PubChem BioAssay (NCATS).
